Common to all, as to test: DAPPL (digital affinity profiling via proximity ligation, sequencing); 10 mM Tris-HCl pH 7.5, 50 mM NaCl, 1 mM DTT, 4% glycerol, room temperature, 30 min; GST-TFs on glutathione beads, 16-mer random dsDNA library, 0.1% formaldehyde crosslink after washing; high values mean tight binding
Holding throughout (conditions): protein: recombinant; tags: N-terminal GST; dsDNA, one strand shown

The target of one test is T1, ERF (Homo sapiens, UniProt P50548 1-548).
T1 sequence: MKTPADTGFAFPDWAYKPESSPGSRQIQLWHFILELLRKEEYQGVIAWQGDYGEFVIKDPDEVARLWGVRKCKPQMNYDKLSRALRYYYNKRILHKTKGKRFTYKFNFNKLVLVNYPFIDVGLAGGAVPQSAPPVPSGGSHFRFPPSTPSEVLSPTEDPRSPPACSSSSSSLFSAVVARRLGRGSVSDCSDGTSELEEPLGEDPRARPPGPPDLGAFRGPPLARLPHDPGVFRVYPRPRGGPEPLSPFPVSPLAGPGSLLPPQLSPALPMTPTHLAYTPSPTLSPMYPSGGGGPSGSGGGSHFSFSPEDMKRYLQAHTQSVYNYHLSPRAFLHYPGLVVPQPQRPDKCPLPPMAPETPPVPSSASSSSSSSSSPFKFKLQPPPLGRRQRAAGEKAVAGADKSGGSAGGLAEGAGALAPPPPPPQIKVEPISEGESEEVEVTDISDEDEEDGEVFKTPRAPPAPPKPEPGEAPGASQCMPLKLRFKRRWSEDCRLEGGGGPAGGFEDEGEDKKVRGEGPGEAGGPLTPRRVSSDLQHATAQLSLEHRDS
Put shortly: (§1)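 Human transcription factors carrying a GST fusion were produced in yeast, bound to glutathione beads, tagged with DNA barcodes and pooled together with a tag-only sample. Each pool was held with 200 nmole of a random double-stranded 16-mer DNA library in Tris/NaCl/DTT/glycerol buffer for 30 min at room temperature, then washed, crosslinked in 0.1% formaldehyde, proximity-ligated with BsaI/T4 ligase (1 h, 37 °C), PCR-amplified and sequenced on an Illumina NextSeq500. Binding signal is the read frequency of each hexamer for a given factor divided by its frequency in the tag-only sample.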

The next test concerns the target T2, ETV3L (Homo sapiens, UniProt Q6ZN32 1-361).
T2 sequence: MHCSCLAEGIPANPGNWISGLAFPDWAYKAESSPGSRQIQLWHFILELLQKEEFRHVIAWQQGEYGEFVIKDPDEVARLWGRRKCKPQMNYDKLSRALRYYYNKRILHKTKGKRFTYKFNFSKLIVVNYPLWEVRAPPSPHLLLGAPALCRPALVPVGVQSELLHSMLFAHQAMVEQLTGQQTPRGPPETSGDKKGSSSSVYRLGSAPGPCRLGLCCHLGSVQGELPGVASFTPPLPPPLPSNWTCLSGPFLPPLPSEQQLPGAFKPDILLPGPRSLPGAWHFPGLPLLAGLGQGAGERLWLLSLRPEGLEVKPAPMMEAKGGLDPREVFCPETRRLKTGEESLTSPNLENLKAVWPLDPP
A digest of the protocol:
as §1

A further test has as its target T3, ETS2 (Homo sapiens, UniProt P15036 1-469).
T3 sequence: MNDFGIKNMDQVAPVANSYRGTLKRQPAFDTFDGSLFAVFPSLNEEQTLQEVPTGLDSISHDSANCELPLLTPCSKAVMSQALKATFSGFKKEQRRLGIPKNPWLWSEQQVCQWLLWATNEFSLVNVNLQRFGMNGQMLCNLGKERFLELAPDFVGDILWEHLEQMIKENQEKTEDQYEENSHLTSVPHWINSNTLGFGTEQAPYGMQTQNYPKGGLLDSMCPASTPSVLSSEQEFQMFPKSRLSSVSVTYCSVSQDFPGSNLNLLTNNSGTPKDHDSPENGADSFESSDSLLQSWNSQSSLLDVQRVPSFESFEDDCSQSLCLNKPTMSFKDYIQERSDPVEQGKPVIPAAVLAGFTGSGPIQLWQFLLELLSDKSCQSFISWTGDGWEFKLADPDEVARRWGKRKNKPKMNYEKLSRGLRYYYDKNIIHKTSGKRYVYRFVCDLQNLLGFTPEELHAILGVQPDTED
Put shortly: as §1

A further test addresses T4, SPDEF (Homo sapiens, UniProt O95238 1-335).
T4 sequence: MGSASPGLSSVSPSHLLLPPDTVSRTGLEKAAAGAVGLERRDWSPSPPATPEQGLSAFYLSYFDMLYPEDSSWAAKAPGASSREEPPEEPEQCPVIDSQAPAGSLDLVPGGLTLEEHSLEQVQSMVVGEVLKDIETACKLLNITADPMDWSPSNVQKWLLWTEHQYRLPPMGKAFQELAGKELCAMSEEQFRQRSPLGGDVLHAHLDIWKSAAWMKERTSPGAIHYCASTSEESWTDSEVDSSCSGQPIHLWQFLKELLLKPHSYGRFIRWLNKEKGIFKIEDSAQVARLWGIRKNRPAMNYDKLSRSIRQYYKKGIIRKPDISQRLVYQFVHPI
A digest of the protocol:
as §1

The next test addresses T5, ETV7 (Homo sapiens, UniProt Q9Y603 1-341).
T5 sequence: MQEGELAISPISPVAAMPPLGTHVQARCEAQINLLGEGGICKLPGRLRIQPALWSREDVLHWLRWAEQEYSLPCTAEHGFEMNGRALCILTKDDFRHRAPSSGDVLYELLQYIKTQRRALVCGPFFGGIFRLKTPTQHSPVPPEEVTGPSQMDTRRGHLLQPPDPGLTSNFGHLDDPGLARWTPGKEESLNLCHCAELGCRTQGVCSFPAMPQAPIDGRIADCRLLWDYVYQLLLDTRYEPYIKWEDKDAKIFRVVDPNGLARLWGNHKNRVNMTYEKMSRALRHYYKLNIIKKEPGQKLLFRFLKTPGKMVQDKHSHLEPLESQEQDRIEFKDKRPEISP
A digest of the protocol: as §1

Another test has as its target T6, ELF5 (Homo sapiens, UniProt Q9UKW6-2 1-255).
T6 sequence: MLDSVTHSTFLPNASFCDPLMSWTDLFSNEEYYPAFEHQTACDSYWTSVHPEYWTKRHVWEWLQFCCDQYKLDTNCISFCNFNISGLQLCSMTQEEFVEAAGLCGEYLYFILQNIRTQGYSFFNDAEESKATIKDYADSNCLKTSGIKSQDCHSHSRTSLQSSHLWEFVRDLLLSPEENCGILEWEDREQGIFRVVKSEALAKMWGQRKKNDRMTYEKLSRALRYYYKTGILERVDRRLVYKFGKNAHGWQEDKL
A digest of the protocol: as §1

A further test addresses T7, ETV3 (Homo sapiens, UniProt P41162-2 1-143).
T7 sequence: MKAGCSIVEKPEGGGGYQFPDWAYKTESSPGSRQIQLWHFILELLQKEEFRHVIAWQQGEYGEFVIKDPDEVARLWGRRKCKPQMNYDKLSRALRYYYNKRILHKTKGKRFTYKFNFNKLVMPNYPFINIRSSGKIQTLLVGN
Put shortly:
as §1

The target of another test is ETV6 (Homo sapiens, UniProt P41212 1-452). Put shortly: as §1

Here are results for seven sequences from paper PMC7862700, “An all-to-all approach to the identification of sequence-specific readers for epigenetic DNA modifications on cytosine”.

ETV6, sequence (P41212 whole entry): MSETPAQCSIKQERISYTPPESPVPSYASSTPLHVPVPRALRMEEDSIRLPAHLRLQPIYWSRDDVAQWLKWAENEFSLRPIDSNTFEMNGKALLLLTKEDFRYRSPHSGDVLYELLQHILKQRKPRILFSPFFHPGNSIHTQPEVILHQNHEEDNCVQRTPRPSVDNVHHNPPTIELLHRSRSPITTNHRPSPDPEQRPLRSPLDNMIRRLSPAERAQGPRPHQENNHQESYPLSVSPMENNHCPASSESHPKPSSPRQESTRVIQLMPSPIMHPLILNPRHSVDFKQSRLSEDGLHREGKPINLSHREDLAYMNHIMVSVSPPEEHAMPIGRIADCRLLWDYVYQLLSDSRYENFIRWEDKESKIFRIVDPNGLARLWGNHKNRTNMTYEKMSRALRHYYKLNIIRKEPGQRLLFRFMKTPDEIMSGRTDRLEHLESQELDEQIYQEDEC

TATATA: the binding signal with ERF is 1.24 fold enrichment (6-mer frequency, TF over GST control); with ETV3L it was 1.23 fold enrichment (6-mer frequency, TF over GST control); in the test with ETS2, 1.31 fold enrichment (6-mer frequency, TF over GST control); with SPDEF, 1.35 fold enrichment (6-mer frequency, TF over GST control); with ETV7, 1.27 fold enrichment (6-mer frequency, TF over GST control); with ELF5 it was 1.23 fold enrichment (6-mer frequency, TF over GST control). Besides, the binding signal in the test with ETV3 was 1.34 fold enrichment (6-mer frequency, TF over GST control); with ETV6 it was 1.28 fold enrichment (6-mer frequency, TF over GST control).

As to CTCGAG, the binding signal in the test with ERF was 1.29 fold enrichment (6-mer frequency, TF over GST control); with ETV3L, 1.25 fold enrichment (6-mer frequency, TF over GST control); with ETS2, 1.17 fold enrichment (6-mer frequency, TF over GST control); in the test with SPDEF it was 1.16 fold enrichment (6-mer frequency, TF over GST control); with ETV7 it was 1.36 fold enrichment (6-mer frequency, TF over GST control); in the test with ELF5, 1.16 fold enrichment (6-mer frequency, TF over GST control). The binding signal is 1.16 fold enrichment (6-mer frequency, TF over GST control) with ETV3 and 1.32 fold enrichment (6-mer frequency, TF over GST control) with ETV6.

As for CTGCCT, the binding signal in the test with ERF is 1.23 fold enrichment (6-mer frequency, TF over GST control); with ETV3L it was 1.26 fold enrichment (6-mer frequency, TF over GST control); with ETS2, 1.16 fold enrichment (6-mer frequency, TF over GST control); with SPDEF, 1.31 fold enrichment (6-mer frequency, TF over GST control); with ETV7, 1.36 fold enrichment (6-mer frequency, TF over GST control); in the test with ELF5, 1.29 fold enrichment (6-mer frequency, TF over GST control). Besides, the binding signal is 1.23 fold enrichment (6-mer frequency, TF over GST control) in the test with ETV3 and 1.31 fold enrichment (6-mer frequency, TF over GST control) with ETV6.

In the case of TTCCCA, the binding signal with ERF is 1.24 fold enrichment (6-mer frequency, TF over GST control); with ETV3L, 1.25 fold enrichment (6-mer frequency, TF over GST control); in the test with ETS2, 1.15 fold enrichment (6-mer frequency, TF over GST control); with SPDEF, 1.25 fold enrichment (6-mer frequency, TF over GST control); in the test with ETV7, 1.27 fold enrichment (6-mer frequency, TF over GST control); with ELF5 it was 1.42 fold enrichment (6-mer frequency, TF over GST control). Further, the binding signal with ETV3 was 1.25 fold enrichment (6-mer frequency, TF over GST control); in the test with ETV6 it was 1.33 fold enrichment (6-mer frequency, TF over GST control).

Turning to TTTGCA, the binding signal was 1.13 fold enrichment (6-mer frequency, TF over GST control) with ERF; 1.31 fold enrichment (6-mer frequency, TF over GST control) in the test with ETV3L; 1.14 fold enrichment (6-mer frequency, TF over GST control) with ETS2; 1.23 fold enrichment (6-mer frequency, TF over GST control) with SPDEF; 1.21 fold enrichment (6-mer frequency, TF over GST control) with ETV7; 1.24 fold enrichment (6-mer frequency, TF over GST control) with ELF5. Also, the binding signal was 1.26 fold enrichment (6-mer frequency, TF over GST control) in the test with ETV3 and 1.32 fold enrichment (6-mer frequency, TF over GST control) in the test with ETV6.

TCAAAC: the binding signal is 1.18 fold enrichment (6-mer frequency, TF over GST control) with ERF; 1.09 fold enrichment (6-mer frequency, TF over GST control) in the test with ETV3L; 1.19 fold enrichment (6-mer frequency, TF over GST control) in the test with ETS2; 1.15 fold enrichment (6-mer frequency, TF over GST control) with SPDEF; 1.11 fold enrichment (6-mer frequency, TF over GST control) in the test with ETV7; 1.12 fold enrichment (6-mer frequency, TF over GST control) with ELF5. In addition, the binding signal with ETV3 is 1.21 fold enrichment (6-mer frequency, TF over GST control); with ETV6, 1.19 fold enrichment (6-mer frequency, TF over GST control).

Consider ACCGAT, for which the binding signal with ERF is 1.05 fold enrichment (6-mer frequency, TF over GST control); with ETV3L it was 1.11 fold enrichment (6-mer frequency, TF over GST control); with ETS2, 1.11 fold enrichment (6-mer frequency, TF over GST control); with SPDEF, 1.05 fold enrichment (6-mer frequency, TF over GST control); with ETV7, 1.08 fold enrichment (6-mer frequency, TF over GST control); with ELF5, 1.04 fold enrichment (6-mer frequency, TF over GST control). For the same sequence, the binding signal in the test with ETV3 is 1.13 fold enrichment (6-mer frequency, TF over GST control); with ETV6, 1.08 fold enrichment (6-mer frequency, TF over GST control).
